Data on 16 compounds can be found in PubChem BioAssay.

Assay [1] can be described thus: growth inhibition, single agents and combos, LFS_MB_1R, cell-based, cisplatin or BGB combos, synergistic combos for chromothripsis tumors (AID 1671452).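 Note: cells exposed for 96 hours before readout.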 The following applies: LFS_MB_1R medulloblastoma cells, stronger effect = higher value.
Assay [2] in a line: growth inhibition, single agents and combos, CRL2098, cell-based, BGB or cisplatin IC20 combos, synergistic combos for chromothripsis tumors (AID 1671454).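 Note: cells exposed for 96 h before readout; 0% = vehicle DMSO and 100% = killing by high DMSO.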 The following applies: CRL2098 osteosarcoma cells, drug combinations, stronger effect = higher value.
Assay [3] can be described thus: growth inhibition, single agents and combos, HD-MB03, cell-based, BGB or cisplatin IC20 combos, synergistic combos for chromothripsis tumors (AID 1671455; in the data active = inhibition above about 83%;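 note: 0% = vehicle DMSO and 100% = high DMSO as cytotoxic control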). The following applies: HD-MB03 medulloblastoma cells, stronger effect = higher value.
Assay [4] can be described thus: growth inhibition, single agents and combos, UWB1.289, cell-based, BGB or cisplatin combos, synergistic combos for chromothripsis tumors (AID 1671456).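 Note: cells exposed to compound for four days; 0% = vehicle DMSO and 100% = killing by high DMSO.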 The settings on record: UWB1.289 ovarian carcinoma cells, stronger effect = higher value.
Assay [5] is described as follows: growth inhibition, single agents and combos, LFS_MB_2R, cell-based, cisplatin combos, synergistic combos for chromothripsis tumors (AID 1671457).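 Note: cells exposed to compound for four days before readout.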 The settings on record: LFS_MB_2R medulloblastoma cells, stronger effect = higher value.
A short description of assay [6]: UWB1.289_BRCA1 ovarian cancer growth, cell-based, BGB or cisplatin combinations (AID 1671459). The following applies: UWB1.289 BRCA1 ovarian carcinoma, drug combinations, stronger effect = higher value.
Assay [7] in a line: drug combination toxicity in non-malignant astrocytes – cell-based, BGB or cisplatin IC20 combos, cytotoxicity control for chromothriptic childhood tumor combination screen (AID 1671460).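 Note: cells exposed to compounds for 96 hours before viability readout; 0% = vehicle and 100% = killing control.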 The following applies: Human astrocytes, viability inhibition, drug combinations, at 0.5 µM, stronger effect = higher value.
Assay [8] in a line: CRL1545 cell growth, single agent and combined, cisplatin and BGB IC20 combos (AID 1671464).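 Note: cells exposed to compound for 96 hours before readout; 0% = vehicle DMSO and 100% = high DMSO killing control.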 The settings on record: CRL1545 osteosarcoma cells, stronger effect = higher value.
The target in assay [9] is NAD(+) hydrolase SARM1 (Homo sapiens) (UniProt Q6SZW1). Kind of assay: blocking NAD cleavage by SARM1 SAM-TIR – cell lysate, NAD-Glo luminescence (AID 1508614;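 active = compound whose remaining NAD level is above about 45 nM, limit read from the data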;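 note: higher remaining NAD means stronger inhibition of SARM1 NADase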). The following applies: SAM-TIR HEK293T lysate NADase, at 1 µM, stronger effect = higher value.
Assay [10] is described as follows: liver-stage malaria parasite load reduction – cell-based, known kinase inhibitor set, luminescence, hepatoma host viability (AID 624392; call rule not given here;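 note: infected cells incubated roughly two days before readout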). The following applies: Plasmodium liver stage in hepatoma cells, luciferase luminescence, concentration not given here; liver cell % of control: measured here: host liver cell viability; parasite % of control: stronger effect = lower value.

Assay [11] can be described thus: P. berghei load reduction in hepatocytes – cell-based, HepG2, luciferase luminescence, HepG2 viability, primary screen (AID 624349; in the data active = parasite load remaining mostly below about 12%, no sharp cut-off; inactive = mostly above about 10%;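 note: 100% = mean of DMSO negative control wells on the same plate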). The settings on record: P. berghei liver stage in HepG2, luciferase luminescence, concentration not given here; parasite load remaining: stronger effect = lower value; viability: measured here: HepG2 viability without parasites.
Assay [12] is described as follows: chitosan synthesis blockers in C. neoformans – flow cytometry, Cibacron Brilliant Red staining (AID 1347148; call rule not given here;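 note: compound exposure lasted three days at 37 degrees C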). The settings on record: Cryptococcus neoformans chitosan, stronger effect = lower value; at 10 µM unless noted. A general note: Flow cytometry measures light scatter and fluorescence of single cells or particles in a stream.
A short description of assay [13]: compounds altering viability of human ES cells (AID 493140; call rule not given here;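 note: cells exposed to compounds for four days before counting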). The settings on record: human embryonic stem cell survival screen; stronger effect = higher value.
The test system of assay [14] is Hepatitis C virus NS3 helicase. Kind of assay: blockers of NS3h binding to ssDNA – biochemical, fluorescence polarization, LOPAC1280 library, primary screen (AID 687035; in the data active = inhibition above about 37%). The settings on record: Purified HCV NS3 helicase, Cy5-dT15 ssDNA binding fluorescence polarization; stronger effect = higher value; concentration not given here.
The nature of assay [15]: compounds altering Cy5-DNA-NS3h complex signal – biochemical, LOPAC1280, artefact control for HCV NS3 helicase inhibitor project (AID 687037; call rule not given here). The following applies: Cy5-DNA-NS3h complex fluorescence interference counterscreen. On the technique in general: The purpose of a counterscreen is to sort out artefacts and off-target activity.
A short description of assay [16]: galactose survival enhancers in mitochondrial complex I cybrids – cell-based, galactose medium, ATP luminescence, primary screen (AID 1645843;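 active = z-score of at least 1.8 in each of two replicates, scored against plate mean and spread of sample wells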;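 note: positive z means more ATP and so rescue of galactose-driven cybrid death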). The settings on record: complex I mutant cybrid cells, 72 h, stronger effect = higher value.
Setting [17] is: measured here: combination with BGB IC40, at 0.05 µM.
[18] abbreviates: measured here: combination with cisplatin, at 0.5 µM.
[19] abbreviates: measured here: combination with cisplatin, at 5 µM.
Where [20] appears, read: measured here: combination with BGB at IC20, at 0.5 µM.
Where [21] appears, read: measured here: combination with cisplatin at IC20, at 0.5 µM.
The mark [22] stands for this setting: measured here: combo with BGB at IC20, at 0.5 µM.
Setting [23] is: measured here: combo with cisplatin at IC20, at 0.5 µM.
The mark [24] stands for this setting: measured here: inhibition with BGB combination, at 0.05 µM.
Setting [25] is: measured here: inhibition with cisplatin combination, at 0.05 µM.
[26] abbreviates: BGB combination, concentration series, at 5 µM.
Setting [27] is: cisplatin combination, concentration series, at 5 µM.
[28] abbreviates: measured here: combo with BGB IC20.
Where [29] appears, read: measured here: combo with cisplatin IC20.
[30] abbreviates: measured here: with BGB IC20 combination, at 0.5 µM.
[31] abbreviates: measured here: with cisplatin IC20 combination, at 0.5 µM.

“And” between values parts separate entries of the source, which are not always exact repeats. Equal entries are not always repeated. Some structures have more than one record in an assay (separate samples or runs), and their calls can disagree. The source made the active and inactive calls. Cut-off read from the data, not from the text of the source, unless noted: active = inhibition above about 80%; inactive = the rest. Where a SMILES comes first, the peptide text is derived from it. The star is where a group is joined. Cbz = O=C(OCc1ccccc1)*

NAD(+) hydrolase SARM1 (Homo sapiens), sequence (Q6SZW1 whole entry, looked up): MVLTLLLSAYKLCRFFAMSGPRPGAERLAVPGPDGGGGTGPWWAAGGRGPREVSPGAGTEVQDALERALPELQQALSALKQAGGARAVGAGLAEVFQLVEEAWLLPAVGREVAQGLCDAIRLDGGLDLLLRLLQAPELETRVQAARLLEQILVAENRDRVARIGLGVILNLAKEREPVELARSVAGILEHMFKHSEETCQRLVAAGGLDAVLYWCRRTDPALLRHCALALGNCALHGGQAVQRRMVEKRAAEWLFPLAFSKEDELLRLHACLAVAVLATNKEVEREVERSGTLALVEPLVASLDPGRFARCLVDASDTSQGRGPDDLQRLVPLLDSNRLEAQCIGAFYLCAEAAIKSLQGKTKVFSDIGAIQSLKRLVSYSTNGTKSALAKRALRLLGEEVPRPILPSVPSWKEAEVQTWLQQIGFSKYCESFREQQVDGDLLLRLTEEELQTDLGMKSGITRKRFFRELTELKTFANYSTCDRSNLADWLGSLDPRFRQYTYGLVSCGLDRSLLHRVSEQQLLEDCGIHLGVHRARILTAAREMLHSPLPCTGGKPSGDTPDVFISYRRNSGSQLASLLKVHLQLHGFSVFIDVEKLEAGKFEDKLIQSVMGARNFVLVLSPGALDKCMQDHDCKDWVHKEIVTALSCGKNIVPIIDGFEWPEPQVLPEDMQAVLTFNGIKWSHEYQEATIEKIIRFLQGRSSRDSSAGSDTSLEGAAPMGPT

In general, inhibition refers to the relative decrease from the control value, in per cent. With `C[C@@H]1CN(CC(=O)Nc2ccc3c(c2)Cc2cccc(-c4cc(=O)cc(N5CCOCC5)o4)c2S3)C[C@H](C)O1`, the inhibition in [1] (at 0.5 µM) is -8.44% (inactive) and -21% (inactive); in [1] (setting [17]), 3.35% and -5.52%; in [1] (setting [18]), -14.6% and -41.1%; in [1] (setting [19]) it was -56% and -92.8%; in assay [2] (at 0.5 µM) it was -44.4% (inactive) and -42.5% (inactive); in [2] (setting [20]), -21.5% and -30.1%. In addition, the inhibition was -75.7% and -79.9% in assay [2] (setting [21]); -12% (inactive) and -9.56% (inactive) in assay [3] (at 0.5 µM); -14.5% and -20% in assay [3] (setting [22]); -16.9% and 0.275% in assay [3] (setting [23]); -15.2% (inactive) and 1.44% (inactive) in assay [4] (at 0.5 µM); -5.12% and -6.06% in [4] (setting [24]). The inhibition in [4] (setting [25]) is -21.5% and 20.1%; in assay [5] (at 0.5 µM) it was -9.09% (inactive) and -22.8% (inactive); in assay [5] (setting [18]), -17.7% and -28.5%; in [5] (setting [19]), 7.16% and -9%; in assay [6] (setting [26]), -11.5% and 19.3%; in assay [6] (at 0.5 µM) it was -16.3% (inactive) and -2.61% (inactive). Moreover, the inhibition in [6] (setting [27]) was -2.71% and 10.4%; in [7], -26.1% (inactive) and -28.5% (inactive); in [7] (setting [28]), -42.3% and -37.5%; in assay [7] (setting [29]), -29% and -44.1%; in [8] (at 0.5 µM), 5.04% (inactive) and -9.72% (inactive); in [8] (setting [30]), 22% and -3.16%. The inhibition in assay [8] (setting [31]) was -5.11% and -14.8%; in [8] (single agent, at 0.05 µM), 7.16% and -18.1%; in [8] (single agent, at 5 µM), -20.2% and -4.99%.

Take `CC#CCn1c(N2CCC[C@@H](N)C2)nc2c1c(=O)n(Cc1nc(C)c3ccccc3n1)c(=O)n2C`: the remaining NAD in [9] is 10 nM (inactive).

Turning to `CCC(=O)N1CCN(c2ccc(-n3c(=O)ccc4cnc5ccc(-c6cnc7ccccc7c6)cc5c43)cc2C(F)(F)F)CC1`, in assay [10], the liver cell % of control was 56.3% and 62.9% and 78.1%.

In general, viability refers to a read-out of living cells in per cent, often relative to untreated cells. As for `CC(C)(C)c1nc2c3cc[nH]c(=O)c3c3cc(F)ccc3c2[nH]1`, in assay [11], the parasite load remaining is 88% (inactive) and the viability came out at 127%. In addition, in [10], the liver cell % of control was 205% and 286% and 305%; the parasite % of control was 128% (inactive) and 18.5% (inactive) and 5.35% (inactive).

`CC(C)C[C@@H](C=O)NC(=O)[C@H](CC(C)C)NC(=O)[C@H](CC(C)C)NC(=O)OCc1ccccc1` (Cbz-Leu-Leu-Leu-aldehyde): the fold fluorescence in [12] was 10.3 [at 105.1 µM] (inactive).

On to `CC(C)n1c(/C=C/[C@H](O)C[C@H](O)CC(=O)O)c(-c2ccc(F)cc2)c2ccccc21`, for which, in assay [11], the parasite load remaining was 134% (inactive) and the viability came out at 92.6%.

With `COc1cc2nccc(Oc3ccc(NC(=O)NC4CC4)c(Cl)c3)c2cc1C(N)=O`, in assay [10], the liver cell % of control was 83.2% and 92.7% and 92.2%; the parasite % of control was 3.46% (inactive) and 6.57% (inactive) and 21.7% (inactive).

For `O=C(Nc1cn[nH]c1-c1nc2ccc(CN3CCOCC3)cc2[nH]1)NC1CC1`, in [10], the liver cell % of control is 44.3% and 46.2% and 49.7%; the parasite % of control is 0.367% (inactive) and 0.333% (inactive) and 0.278% (inactive).

For the compound `CCCCC(C)(C)[C@H](O)/C=C/[C@H]1[C@H](O)CC(=O)[C@@H]1C/C=C\CCCC(=O)O`, in assay [13], the survival is 68.2 (inactive).

As to `CC(C)(C)c1cnc(CSc2cnc(NC(=O)C3CCNCC3)s2)o1`, in assay [10], the liver cell % of control was 42.1% and 45.4% and 53.6%; the parasite % of control is 0.331% (inactive) and 0.54% (inactive) and 1.3% (active).

In the case of `Cn1c2ccccc2c2c3c(c4c5ccccc5n(CCC#N)c4c21)CNC3=O`, in assay [11], the parasite load remaining is 110% (inactive) and the viability is 92.8%. For the same compound, the fold fluorescence in assay [12] is 3.75 [at 132.1 µM] (inactive).

Take `Cc1[nH]c(/C=C2\C(=O)Nc3ccc(S(=O)(=O)N(C)c4cccc(Cl)c4)cc32)c(C)c1C(=O)N1CCN(C)CC1`: in assay [11], the parasite load remaining is 38.5% (inactive) and the viability stood at 69.6%.

With `C=CC(=O)Nc1cc2c(Nc3ccc(F)c(Cl)c3)ncnc2cc1C#CC(C)(C)N1CCN(C)CC1`, in assay [10], the liver cell % of control is 44% and 49.4% and 70.7%; the parasite % of control is 0.362% (inactive) and 1.83% (inactive) and 6.99% (inactive).

As to `CN(C)c1ccc(C(=O)NCCCCCCC(=O)NO)cc1`, the inhibition in [1] (at 0.5 µM) is 32.4% (inactive); in assay [1] (setting [17]) it was -37.9%; in assay [1] (setting [18]) it was 63.6%; in assay [1] (setting [19]), 97.6%; in assay [2] (at 0.5 µM), -26.1% (inactive); in assay [2] (setting [20]) it was -83.1%. Further, the inhibition is 6.53% in assay [2] (setting [21]); 47.5% (inactive) in [3] (at 0.5 µM); 38.6% in [3] (setting [22]); 81.5% in assay [3] (setting [23]); 31% (inactive) in assay [4] (at 0.5 µM); -11.2% in [4] (setting [24]). Also, the inhibition is 3.19% in [4] (setting [25]); 15.7% (inactive) in [5] (at 0.5 µM); 37.8% in assay [5] (setting [18]); 95.1% in [5] (setting [19]); 88.6% in assay [6] (setting [26]); 35.3% (inactive) in [6] (at 0.5 µM). The inhibition in assay [6] (setting [27]) was 103%; in assay [7], 25.9% (inactive); in assay [7] (setting [28]), 24.7%; in [7] (setting [29]), 16.4%; in assay [8] (at 0.5 µM), 76.1% (inactive); in [8] (setting [30]) it was 71.1%. For the same compound, the inhibition in [8] (setting [31]) came out at 78%; in assay [8] (single agent, at 0.05 µM), 23%; in assay [8] (single agent, at 5 µM), 91.7%.

For `CC(C)c1nn(-c2c(Cl)cccc2Cl)c2nc(Cc3ccc(OCCO)cc3)[nH]c(=O)c12`, in assay [11], the parasite load remaining was 77.3% (inactive) and the viability stood at 79.7%.

Regarding `O=C1NC(=O)/C(=C/c2ccc3c(c2)OC(F)(F)O3)S1`, in assay [11], the parasite load remaining was 45.5% (inactive) and the viability is 93.8%. Besides, the inhibition in assay [14] was -5% (inactive). Further, the fluorescence ratio (interference) in assay [15] is 1 (inactive). Moreover, the z-score in assay [16] is -0.34 (inactive).
